# Experimental data: PubChem BioAssay (EPA / NIEHS)
# Several values for one entry are separate records, joined by “and”; a condition that tells them apart may be missing. Identical values can stand only once. Records with an inconclusive call do not appear. Activity calls are given as the source filed them. Rule for the calls, unless noted: active = hit-call score of the fitted dose curve at least 0.9, where 1 is the maximum; inactive = score below 0.9.
# Assays:
# [1] = BSK_SAg_PBMCCytotoxicity: PBMC Cytotoxicity Assessment in the BioMAP Diversity Plus: SAg Assay (AID 2283093); conditions: primary human HUVEC with PBMC;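 note: PBMC viability measured as Alamar Blue reduction fluorescence at 546/580 nm; fitted both ways against DMSO so a hit may be loss or gain of signal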;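 for AC50: PBMC superantigen activated with SEB plus TSST-1 one hour after compound addition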
# In short: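 HUVEC/PBMC co-culture; PBMC exposed to chemical 1 h before SEB and TSST-1 activation (20 ng/mL each), incubated 90 h, then Alamar Blue 6 h, fluorescence 546/580 nm. Bidirectional fit versus DMSO baseline.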
# [2] = read-out: Interleukin-8 (IL8), CXCL8 (gene 3576); experiment: BSK_SAg_IL8: BioMAP Diversity Plus: SAg Assay for Interleukin-8 (IL8) Biomarker Activity (AID 2283094); conditions: primary human HUVEC with PBMC; actives raise or lower the signal
# In short: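 ELISA read-out of IL-8 in a primary human vascular co-culture (umbilical vein endothelium plus PBMC), taken 24 h after compound addition. Values derive from bidirectional fits against DMSO negative controls.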
# [3] = BSK_SAg_Proliferation: Cell Proliferation Assessment in the BioMAP Diversity Plus: SAg Assay (AID 2283095); conditions: primary human HUVEC with PBMC;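 note: relative cell number as total protein by SRB absorbance in sub-confluent culture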
# In short: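 Cells (endothelium plus PBMC, human primary) were dosed with chemical, cultured 96 h, fixed in 10% TCA and stained with 0.1% SRB. Absorbance at 560 nm gave relative protein, fitted bidirectionally relative to DMSO.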
# [4] = BSK_SAg_SRB: Viability Assessment in the BioMAP Diversity Plus: SAg Assay (AID 2283096); conditions: primary human HUVEC with PBMC;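 note: cells read one day after compound addition; hits may be either gain or loss of signal compared with DMSO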
# In short: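 Human umbilical vein endothelial cells co-cultured with PBMC, read 24 h after compound dosing. Total protein measured by sulforhodamine B staining (0.1% SRB after 10% TCA fixation, absorbance 560 nm); bidirectional fit versus DMSO baseline.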
# [5] = target: human CYP2D6, CYP2D6 (gene 1565) (UniProt P10635); experiment: NVS_ADME_hCYP2D6: NovaScreen (NVS) CYP450-related Enzyme Activity (ADME) Assay for human CYP2D6 (AID 2283107; active = hit-call score of the fitted dose curve at least 0.9, where 1 is the maximum)
# In short: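 Compounds were first tested in duplicate at 10 uM against recombinant enzyme produced in insect cells, with substrate turnover measured by fluorescence after 1 hour. Decreased signal, referenced to acetonitrile vehicle, was taken as reduced enzyme activity. Active chemicals went on to concentration-response testing.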
# [6] = target: human CYP2C9, CYP2C9 (gene 1559) (UniProt P11712); experiment: NVS_ADME_hCYP2C9: NovaScreen (NVS) CYP450-related Enzyme Activity (ADME) Assay for human CYP2C9 (AID 2283108; active = hit-call score of the fitted dose curve at least 0.9, where 1 is the maximum)
# In short: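 Recombinant human CYP2C9 expressed in SF9 cells, fluorogenic substrate, fluorescence read 0.75 h after dosing. Chemicals first run in duplicate at 10 uM, with actives followed in concentration series; loss of signal versus acetonitrile baseline.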
# [7] = target: Cytochrome P450 3A4 (Homo sapiens) (UniProt P08684); experiment: NVS_ADME_hCYP3A4: NovaScreen (NVS) CYP450-related Enzyme Activity (ADME) Assay for human CYP3A4 (AID 2283110; active = hit-call score of the fitted dose curve at least 0.9, where 1 is the maximum)
# In short: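 Cell-free recombinant enzyme expressed in insect cells; fluorescent substrate turnover read after 0.33 h, acetonitrile as negative control. Primary screen in duplicate at 10 uM, actives then tested in concentration series.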
# [8] = target: Cytochrome P450 2C19 (Homo sapiens) (UniProt P33261); experiment: NVS_ADME_hCYP2C19: NovaScreen (NVS) CYP450-related Enzyme Activity (ADME) Assay for human CYP2C19 (AID 2283113; active = hit-call score of the fitted dose curve at least 0.9, where 1 is the maximum;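 for AC50: potency for inhibition seen as loss of fluorescent signal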)
# In short: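 Chemicals first screened in duplicate at 10 uM against recombinant human enzyme produced in insect cells; confirmed actives then run as concentration series. Fluorogenic substrate turnover read by fluorescence after 1 h, normalised to acetonitrile.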
# [9] = target: human CYP2B6, CYP2B6 (gene 1555) (UniProt P20813); experiment: NVS_ADME_hCYP2B6: NovaScreen (NVS) CYP450-related Enzyme Activity (ADME) Assay for human CYP2B6 (AID 2283101; active = hit-call score of the fitted dose curve at least 0.9, where 1 is the maximum)
# In short: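 Recombinant human CYP2B6 with fluorogenic substrate, read by fluorescence intensity 1 h after dosing. Primary screen in duplicate at 10 uM, actives followed in concentration series; signal loss relative to acetonitrile control.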
# [10] = test system: rat CYP3A1, gene 25642; experiment: NVS_ADME_rCYP3A1: NovaScreen (NVS) CYP450-related Enzyme Activity (ADME) Assay for rat CYP3A1 (AID 2283126; active = hit-call score of the fitted dose curve at least 0.9, where 1 is the maximum)
# In short: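 Cell-free recombinant CYP assay with fluorescent substrate, read 0.5 h after dosing. Screened at 10 uM in duplicate, hits at up to 20 uM in concentration-response; loss of signal versus acetonitrile baseline.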
# [11] = target: rat CYP3A2, Cyp3a2 (gene 266682) (UniProt P05183); experiment: NVS_ADME_rCYP3A2: NovaScreen (NVS) CYP450-related Enzyme Activity (ADME) Assay for rat CYP3A2 (AID 2283128; active = hit-call score of the fitted dose curve at least 0.9, where 1 is the maximum)
# In short: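 Cell-free rat CYP3A2 enzyme assay with fluorescent substrate, read 0.5 h after dosing. Primary duplicate screen at 10 uM; actives run in concentration-response up to 20 uM, relative to acetonitrile baseline.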
# [12] = target: human CYP1A2, CYP1A2 (gene 1544) (UniProt P05177); experiment: NVS_ADME_hCYP1A2: NovaScreen (NVS) CYP450-related Enzyme Activity (ADME) Assay for human CYP1A2 (AID 2283102; active = hit-call score of the fitted dose curve at least 0.9, where 1 is the maximum;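 note: potency for inhibition since loss of fluorescence marks reduced CYP1A2 activity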)
# In short: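 Compounds were tested at 10 uM in duplicate against recombinant CYP1A2 produced in insect cells. Enzyme activity was measured by fluorescence 0.5 h after dosing, with loss of signal versus acetonitrile control. Active compounds were re-tested in concentration series.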
# [13] = target: human CYP2A6, CYP2A6 (gene 1548) (UniProt P11509); experiment: NVS_ADME_hCYP2A6: NovaScreen (NVS) CYP450-related Enzyme Activity (ADME) Assay for human CYP2A6 (AID 2283099; active = hit-call score of the fitted dose curve at least 0.9, where 1 is the maximum)
# In short: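 Recombinant human CYP2A6 from insect cells was incubated with chemical for 0.5 h and activity read by fluorescence. Single-concentration duplicates at 10 uM preceded concentration-response testing to 20 uM, with activity referenced to acetonitrile.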
# [14] = target: human CYP1A1, CYP1A1 (gene 1543) (UniProt P04798); experiment: NVS_ADME_hCYP1A1: NovaScreen (NVS) CYP450-related Enzyme Activity (ADME) Assay for human CYP1A1 (AID 2283100; active = hit-call score of the fitted dose curve at least 0.9, where 1 is the maximum)
# In short: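 Compounds first went through duplicate single-concentration testing at 10 uM against purified CYP1A1. Those passing a threshold such as 30% inhibition entered singleton dose-response, highest concentration 20 uM. Signal was fluorescence measured after 1 hour.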
# [15] = target: rat CYP2A1, Cyp2a1 (gene 24894) (UniProt P11711); experiment: NVS_ADME_rCYP2A1: NovaScreen (NVS) CYP450-related Enzyme Activity (ADME) Assay for rat CYP2A1 (AID 2283114)
# In short: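 Recombinant rat CYP2A1, cell-free, fluorogenic substrate turnover read by fluorescence intensity 0.75 h after dosing. Primary screen at 10 uM in duplicate; actives rerun as concentration-response up to 20 uM; loss of signal versus acetonitrile control.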
# [16] = target: rat CYP2A2, Cyp2a2 (gene 24895) (UniProt P15149); experiment: NVS_ADME_rCYP2A2: NovaScreen (NVS) CYP450-related Enzyme Activity (ADME) Assay for rat CYP2A2 (AID 2283116; active = hit-call score of the fitted dose curve at least 0.9, where 1 is the maximum)
# In short: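 Cell-free recombinant rat CYP2A2 activity with fluorogenic substrate, fluorescence read 0.2 h after dosing. Chemicals screened at 10 uM in duplicate, hits then run in concentration-response up to 20 uM; signal loss versus acetonitrile baseline.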
# [17] = target: rat CYP2C11, Cyp2c11 (gene 29277) (UniProt P08683); experiment: NVS_ADME_rCYP2C11: NovaScreen (NVS) CYP450-related Enzyme Activity (ADME) Assay for rat CYP2C11 (AID 2283118; active = hit-call score of the fitted dose curve at least 0.9, where 1 is the maximum)
# In short: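 Cell-free recombinant rat enzyme with fluorescent substrate; readout 0.33 h after dosing, loss of signal versus acetonitrile control. Initial duplicate single-point at 10 uM; actives rerun in concentration series.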
# [18] = target: rat CYP2C13, Cyp2c13 (gene 171521) (UniProt P20814); experiment: NVS_ADME_rCYP2C13: NovaScreen (NVS) CYP450-related Enzyme Activity (ADME) Assay for rat CYP2C13 (AID 2283121; active = hit-call score of the fitted dose curve at least 0.9, where 1 is the maximum)
# In short: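 Recombinant rat CYP2C13 with fluorogenic substrate, 0.75 h cell-free incubation; primary screen in duplicate at 10 uM, actives followed in concentration series. Fluorescence loss relative to acetonitrile control indicates inhibition.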
# [19] = target: human Acid Phosphatase 1 (ACP1), ACP1 (gene 52) (UniProt P24666); experiment: NVS_ENZ_hACP1: NovaScreen (NVS) Enzymatic Assay for human Acid Phosphatase 1 (ACP1) (AID 2283136; active = hit-call score of the fitted dose curve at least 0.9, where 1 is the maximum)
# In short: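 Recombinant enzyme expressed in Sf9 cells, tested cell-free; activity read by fluorescence with electrophoretic mobility shift separation of substrate and product, 1.5 h after dosing. Primary screen in duplicate at 25 uM, actives then run in concentration series; loss of signal versus DMSO.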
# Sequence of Cytochrome P450 3A4 (Homo sapiens) (P08684 whole entry, looked up): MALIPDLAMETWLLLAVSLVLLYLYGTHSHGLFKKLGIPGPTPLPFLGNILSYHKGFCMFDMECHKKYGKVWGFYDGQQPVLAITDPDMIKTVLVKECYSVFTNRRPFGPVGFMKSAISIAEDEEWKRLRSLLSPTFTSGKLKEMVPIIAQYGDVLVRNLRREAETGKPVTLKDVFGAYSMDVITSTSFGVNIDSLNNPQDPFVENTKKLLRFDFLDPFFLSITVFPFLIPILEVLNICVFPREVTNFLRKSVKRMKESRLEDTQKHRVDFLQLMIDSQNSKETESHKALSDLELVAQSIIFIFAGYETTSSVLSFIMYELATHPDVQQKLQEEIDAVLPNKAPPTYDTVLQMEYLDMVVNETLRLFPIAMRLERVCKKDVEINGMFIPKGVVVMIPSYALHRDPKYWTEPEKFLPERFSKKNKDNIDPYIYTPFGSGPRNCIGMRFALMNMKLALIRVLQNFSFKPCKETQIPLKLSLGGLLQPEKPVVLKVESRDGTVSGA
# Sequence of human CYP2B6, CYP2B6 (gene 1555) (P20813 whole entry, looked up): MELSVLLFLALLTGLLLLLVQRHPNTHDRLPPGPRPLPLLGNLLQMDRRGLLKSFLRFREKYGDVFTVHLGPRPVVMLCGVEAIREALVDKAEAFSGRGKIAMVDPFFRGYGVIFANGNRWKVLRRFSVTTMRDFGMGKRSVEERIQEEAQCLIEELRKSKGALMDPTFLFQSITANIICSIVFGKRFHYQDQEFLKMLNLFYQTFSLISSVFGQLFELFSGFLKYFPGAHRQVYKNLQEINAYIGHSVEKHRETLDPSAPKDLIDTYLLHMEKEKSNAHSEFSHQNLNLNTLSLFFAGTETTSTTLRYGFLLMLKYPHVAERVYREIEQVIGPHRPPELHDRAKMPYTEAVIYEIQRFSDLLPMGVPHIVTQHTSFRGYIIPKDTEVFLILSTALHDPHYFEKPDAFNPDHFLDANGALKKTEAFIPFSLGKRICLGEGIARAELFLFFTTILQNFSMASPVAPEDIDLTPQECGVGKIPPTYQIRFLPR
# Sequence of human CYP2C9, CYP2C9 (gene 1559) (P11712 whole entry, looked up): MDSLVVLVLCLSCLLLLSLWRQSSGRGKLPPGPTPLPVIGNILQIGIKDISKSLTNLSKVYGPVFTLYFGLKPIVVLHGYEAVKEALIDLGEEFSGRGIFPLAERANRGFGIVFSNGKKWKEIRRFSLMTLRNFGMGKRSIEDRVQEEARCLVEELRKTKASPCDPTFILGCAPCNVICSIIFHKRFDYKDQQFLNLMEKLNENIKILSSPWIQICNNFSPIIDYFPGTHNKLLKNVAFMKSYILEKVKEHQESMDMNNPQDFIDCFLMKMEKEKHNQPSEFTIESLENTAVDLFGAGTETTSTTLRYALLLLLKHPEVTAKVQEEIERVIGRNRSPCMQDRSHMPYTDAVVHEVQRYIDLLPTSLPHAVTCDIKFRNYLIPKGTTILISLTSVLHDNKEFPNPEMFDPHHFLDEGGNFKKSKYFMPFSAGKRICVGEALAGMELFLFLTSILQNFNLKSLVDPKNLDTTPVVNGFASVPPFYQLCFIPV
# Sequence of human CYP2D6, CYP2D6 (gene 1565) (P10635 whole entry, looked up): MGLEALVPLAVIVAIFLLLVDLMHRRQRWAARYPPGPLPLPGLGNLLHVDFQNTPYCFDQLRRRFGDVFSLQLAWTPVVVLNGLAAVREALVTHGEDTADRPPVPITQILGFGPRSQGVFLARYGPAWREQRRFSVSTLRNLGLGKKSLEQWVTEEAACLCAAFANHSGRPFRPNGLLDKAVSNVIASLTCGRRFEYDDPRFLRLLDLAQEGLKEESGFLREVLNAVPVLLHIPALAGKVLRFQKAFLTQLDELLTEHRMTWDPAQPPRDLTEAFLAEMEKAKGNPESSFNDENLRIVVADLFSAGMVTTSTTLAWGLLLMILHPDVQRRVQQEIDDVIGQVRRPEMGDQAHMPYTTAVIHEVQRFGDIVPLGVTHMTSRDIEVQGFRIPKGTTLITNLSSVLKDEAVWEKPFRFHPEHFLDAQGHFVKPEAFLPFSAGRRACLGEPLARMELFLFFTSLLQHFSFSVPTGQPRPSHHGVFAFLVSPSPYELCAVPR
# Sequence of rat CYP3A2, Cyp3a2 (gene 266682) (P05183 whole entry, looked up): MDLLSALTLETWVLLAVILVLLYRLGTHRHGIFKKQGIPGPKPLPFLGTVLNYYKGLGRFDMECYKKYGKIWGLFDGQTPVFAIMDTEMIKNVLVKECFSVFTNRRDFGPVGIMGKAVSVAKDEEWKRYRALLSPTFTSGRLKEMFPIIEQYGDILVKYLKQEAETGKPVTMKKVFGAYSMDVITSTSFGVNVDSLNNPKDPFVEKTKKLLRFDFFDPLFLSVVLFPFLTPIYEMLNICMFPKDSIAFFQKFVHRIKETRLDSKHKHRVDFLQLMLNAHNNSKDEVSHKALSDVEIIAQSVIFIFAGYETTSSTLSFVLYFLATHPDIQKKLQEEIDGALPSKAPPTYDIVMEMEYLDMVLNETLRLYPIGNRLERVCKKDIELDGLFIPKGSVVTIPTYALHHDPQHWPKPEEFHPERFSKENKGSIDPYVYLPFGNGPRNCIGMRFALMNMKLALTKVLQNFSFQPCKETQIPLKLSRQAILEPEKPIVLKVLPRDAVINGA
# Sequence of rat CYP2C11, Cyp2c11 (gene 29277) (P08683 whole entry, looked up): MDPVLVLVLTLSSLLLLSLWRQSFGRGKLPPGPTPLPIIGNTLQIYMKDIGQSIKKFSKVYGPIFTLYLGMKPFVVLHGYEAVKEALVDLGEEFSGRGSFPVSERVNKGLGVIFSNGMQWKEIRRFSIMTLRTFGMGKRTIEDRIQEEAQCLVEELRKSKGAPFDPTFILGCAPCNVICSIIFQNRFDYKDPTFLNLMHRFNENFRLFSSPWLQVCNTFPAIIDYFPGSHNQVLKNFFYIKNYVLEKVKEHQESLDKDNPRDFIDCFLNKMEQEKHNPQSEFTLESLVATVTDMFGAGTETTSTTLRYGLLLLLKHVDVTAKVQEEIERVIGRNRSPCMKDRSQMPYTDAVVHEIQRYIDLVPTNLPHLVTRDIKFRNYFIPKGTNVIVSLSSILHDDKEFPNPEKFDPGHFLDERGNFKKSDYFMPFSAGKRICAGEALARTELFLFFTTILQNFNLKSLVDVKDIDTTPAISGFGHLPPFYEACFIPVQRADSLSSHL
# Sequence of rat CYP2C13, Cyp2c13 (gene 171521) (P20814 whole entry, looked up): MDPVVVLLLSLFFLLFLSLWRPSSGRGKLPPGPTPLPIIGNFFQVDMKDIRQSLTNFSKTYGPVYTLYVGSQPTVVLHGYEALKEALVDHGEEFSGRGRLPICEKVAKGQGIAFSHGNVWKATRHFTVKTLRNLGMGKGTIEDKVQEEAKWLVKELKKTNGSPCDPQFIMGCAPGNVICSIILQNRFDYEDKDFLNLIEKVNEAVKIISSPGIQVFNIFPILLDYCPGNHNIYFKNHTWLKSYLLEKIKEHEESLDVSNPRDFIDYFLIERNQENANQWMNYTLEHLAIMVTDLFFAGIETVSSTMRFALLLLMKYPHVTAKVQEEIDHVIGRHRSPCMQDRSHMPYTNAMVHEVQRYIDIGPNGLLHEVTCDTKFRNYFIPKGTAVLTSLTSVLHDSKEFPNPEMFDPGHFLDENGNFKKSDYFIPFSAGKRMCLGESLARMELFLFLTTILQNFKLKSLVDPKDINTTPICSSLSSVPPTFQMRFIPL
# Sequence of human CYP1A1, CYP1A1 (gene 1543) (P04798 whole entry, looked up): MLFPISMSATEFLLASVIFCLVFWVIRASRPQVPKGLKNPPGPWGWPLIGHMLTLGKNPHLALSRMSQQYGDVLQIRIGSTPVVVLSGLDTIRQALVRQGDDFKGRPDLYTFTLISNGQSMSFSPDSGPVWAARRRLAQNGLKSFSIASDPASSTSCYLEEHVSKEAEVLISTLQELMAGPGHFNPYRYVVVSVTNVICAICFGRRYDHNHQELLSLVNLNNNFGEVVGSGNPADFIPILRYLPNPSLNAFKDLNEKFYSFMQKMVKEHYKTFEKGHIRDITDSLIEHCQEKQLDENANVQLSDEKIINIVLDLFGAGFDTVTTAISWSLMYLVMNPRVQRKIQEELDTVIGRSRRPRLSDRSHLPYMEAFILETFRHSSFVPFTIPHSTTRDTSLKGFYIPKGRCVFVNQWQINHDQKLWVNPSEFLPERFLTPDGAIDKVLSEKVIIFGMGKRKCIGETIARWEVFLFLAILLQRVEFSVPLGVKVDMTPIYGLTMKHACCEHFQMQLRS
# Sequence of human Acid Phosphatase 1 (ACP1), ACP1 (gene 52) (P24666 whole entry, looked up): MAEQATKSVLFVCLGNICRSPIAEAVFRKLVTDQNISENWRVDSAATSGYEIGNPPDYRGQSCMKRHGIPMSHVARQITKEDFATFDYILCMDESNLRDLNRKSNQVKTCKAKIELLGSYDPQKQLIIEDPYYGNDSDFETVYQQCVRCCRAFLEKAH
# Sequence of human CYP1A2, CYP1A2 (gene 1544) (P05177 whole entry, looked up): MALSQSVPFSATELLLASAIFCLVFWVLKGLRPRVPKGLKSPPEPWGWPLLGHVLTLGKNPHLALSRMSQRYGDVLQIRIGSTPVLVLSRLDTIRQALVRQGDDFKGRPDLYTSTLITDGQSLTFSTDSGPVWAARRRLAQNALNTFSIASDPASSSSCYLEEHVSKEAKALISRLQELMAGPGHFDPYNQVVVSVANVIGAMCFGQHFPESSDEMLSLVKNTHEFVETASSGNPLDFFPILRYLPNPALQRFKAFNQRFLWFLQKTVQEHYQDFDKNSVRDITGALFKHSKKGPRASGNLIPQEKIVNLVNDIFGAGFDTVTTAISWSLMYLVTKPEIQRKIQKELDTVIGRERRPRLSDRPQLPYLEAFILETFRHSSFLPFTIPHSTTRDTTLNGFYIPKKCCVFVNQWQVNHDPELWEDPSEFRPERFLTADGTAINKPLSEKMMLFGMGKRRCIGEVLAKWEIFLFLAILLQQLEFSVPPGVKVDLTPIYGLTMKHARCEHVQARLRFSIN
structure (smiles),measurement,setting,value
CCCCCCCCCCCO,AC50,[1],33.1 µM (active)
same,outcome,[2],inactive
same,AC50,[3],33.6 µM (active)
same,outcome,[4],inactive
CN(C)C(=O)C1(N2CCCCC2)CCN(CC[C@@]2(c3ccc(Cl)c(Cl)c3)CN(C(=O)c3ccccc3)CCO2)CC1,AC50,[1],15.4 µM (active)
same,AC50,[2],12 µM (active)
same,AC50,[3],5.91 µM (active)
same,AC50,[4],14 µM (active)
same,AC50,[5],4.97 µM (active)
same,AC50,[6],1.17 µM (active)
same,AC50,[7],586 nM (active)
same,AC50,[8],393 nM (active)
O=c1c(-c2ccc(O)cc2)coc2cc(O)cc(O)c12,AC50,[1],20 µM (active)
same,AC50,[2],20 µM (active)
same,AC50,[3],15.6 µM (active)
same,AC50,[4],20 µM (active)
same,outcome,[9],inactive
same,AC50,[10],8.92 µM (active) and 5.71 µM (active)
same,AC50,[11],995 nM (active) and 815 nM (active) and 5.56 µM (active)
CC(=O)N1CCN(c2ccc(OC[C@H]3CO[C@](Cn4ccnc4)(c4ccc(Cl)cc4Cl)O3)cc2)CC1,AC50,[1],33 µM (active)
same,AC50,[2],26.5 µM (active)
same,AC50,[3],22.8 µM (active)
same,AC50,[4],24.7 µM (active)
CCCOC(=O)c1cc(O)c(O)c(O)c1,outcome,[1],inactive
same,outcome,[2],inactive
same,AC50,[3],17 µM (active)
same,outcome,[4],inactive
same,outcome,[6],inactive
same,outcome,[7],inactive
same,outcome,[8],inactive
CC(C)(C)c1csc(-c2cc3cc(OCc4ccccc4CC(=O)O)ccc3o2)n1,outcome,[1],inactive
same,AC50,[2],15.5 µM (active)
same,AC50,[3],20.1 µM (active)
same,AC50,[4],20 µM (active)
O=CCCCC=O,AC50,[1],20.6 µM (active)
same,outcome,[2],inactive
same,AC50,[3],32.8 µM (active)
same,outcome,[4],inactive
OC12N=C(c3ccccc3)SC1Cc1cc(Cl)ccc12 (stereo unspecified),AC50,[1],28.6 µM (active)
same,outcome,[2],inactive
same,AC50,[3],25.4 µM (active)
same,outcome,[4],inactive
same,AC50,[9],3.9 µM (active)
same,AC50,[12],814 nM (active)
same,AC50,[8],245 nM (active)
CCCCCCCCCCCCO,AC50,[1],35.1 µM (active)
same,AC50,[2],19.8 µM (active)
same,AC50,[3],30.1 µM (active)
same,AC50,[4],31.3 µM (active)
CC(C)(c1cc(Br)c(O)c(Br)c1)c1cc(Br)c(O)c(Br)c1,AC50,[1],33.3 µM (active)
same,AC50,[2],30.4 µM (active)
same,AC50,[3],25.4 µM (active)
same,AC50,[4],29.4 µM (active)
same,AC50,[6],2.93 µM (active)
Cc1cn([C@H]2C[C@H](N=[N+]=[N-])[C@@H](CO)O2)c(=O)[nH]c1=O,outcome,[1],inactive
same,outcome,[2],inactive
same,outcome,[3],inactive
same,outcome,[4],inactive
Oc1ccccc1,outcome,[1],inactive
same,outcome,[2],inactive
same,outcome,[3],inactive
same,outcome,[4],inactive
same,outcome,[13],inactive
Cc1occc1C(=O)Nc1ccc(C(=O)N2CCC(F)(F)/C(=C\C(=O)N3CCC(N4CCCCC4)CC3)c3ccccc32)cc1,outcome,[1],inactive
same,outcome,[2],inactive
same,outcome,[3],inactive
same,outcome,[4],inactive
same,AC50,[5],1.77 µM (active)
same,outcome,[7],inactive
CCN(Cc1cccnc1)C(=O)c1cccc(Cl)c1[C@]1(C)C(=O)N(Cc2ccc(OC)cc2OC)c2ccc(Cl)cc21,outcome,[1],inactive
same,AC50,[2],3.93 µM (active)
same,AC50,[3],7.09 µM (active)
same,AC50,[4],5.81 µM (active)
same,outcome,[14],inactive
same,outcome,[9],inactive
same,outcome,[5],inactive
same,AC50,[6],2.28 µM (active)
same,AC50,[7],3580 nM (active)
same,AC50,[8],1010 nM (active)
Cc1ncc(CO)c(CO)c1O,outcome,[1],inactive
same,outcome,[2],inactive
same,outcome,[3],inactive
same,outcome,[4],inactive
CC/C(=C(/CC)c1ccc(O)cc1)c1ccc(O)cc1,AC50,[1],29.1 µM (active)
same,AC50,[2],13.4 µM (active)
same,AC50,[3],11.8 µM (active)
same,AC50,[4],23.1 µM (active)
same,AC50,[15],8.99 µM (active)
same,AC50,[16],10.2 µM (active)
same,AC50,[17],1.95 µM (active) and 7.02 µM (active)
same,AC50,[18],1.08 µM (active) and 3.79 µM (active)
same,outcome,[19],inactive
Oc1ccc2ccccc2c1,outcome,[1],inactive
same,outcome,[2],inactive
same,outcome,[3],inactive
same,outcome,[4],inactive
